# Reference: PubChem BioAssay (NCI)
# The panel holds about 83,000 compounds, 20% with a hit somewhere; the sample as a whole holds those more often.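 The test compound was applied at a single concentration to cells in 96-well plates for 48 hours, and percent growth was recorded.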 Values without a mark were called inactive. The source made the active and inactive calls. How the source made its calls: active means growth percent below 10; inactive means the rest.
# How the values were obtained:
# Assay in all cases: NCI-60 one-dose screen, 48 h (100 = growth as untreated, 0 = no growth, -100 = all killed)
# Details in all cases: 10 µM unless noted
# [1] = system: DU-145 prostate
# [2] = system: K-562 leukemia
# [3] = system: MALME-3M melanoma
# [4] = system: MDA-MB-231 breast
# [5] = system: RXF 393 renal
# [6] = system: SF-295 CNS
# [7] = system: SF-539 CNS
# [8] = system: UACC-257 melanoma
# [9] = system: M14 melanoma
# [10] = system: HCT-15 colon
# [11] = system: HT29 colon
# [12] = system: SNB-75 CNS
# [13] = system: U251 CNS
# [14] = system: PC-3 prostate
# [15] = system: SK-MEL-5 melanoma
# [16] = system: UACC-62 melanoma
# [17] = system: LOX IMVI melanoma
# [18] = system: SF-268 CNS
# [19] = system: SNB-19 CNS
# [20] = system: SK-MEL-28 melanoma
SMILES,growth [1],growth [2],growth [3],growth [4],growth [5],growth [6],growth [7],growth [8],growth [9],growth [10],growth [11],growth [12],growth [13] [%],growth [14],growth [15],growth [16],growth [17],growth [18],growth [19] [%],growth [20]
C=C(CN1CCN(c2cccc(C(F)(F)F)n2)CC1)c1ccc(C(=O)Nc2ccccc2N)cc1,-23.7% (active),3.45% (active),20%,33.5%,-19.5% (active),8.13% (active),6.53% (active),16.6%,18.5%,12.9%,-23.3% (active),7.18% (active),23.1,22.6%,-62.2% (active),26.9%,8.1% (active),,,
Nc1ccc(N2CCOCC2)cc1,118%,102%,86.5%,96.1%,108%,,,107%,94.1%,103%,109%,91.9%,98,101%,92.7%,86.6%,104%,107%,91.1,118%
O=C(N/N=C/c1ccc(O)cc1O)c1cccnc1,48.4%,26.7%,61.8%,62.5%,,15.6%,29.5%,-3.63% (active),39.3%,30.7%,46.1%,37.7%,,53.2%,39.3%,34.2%,21.8%,43.6%,70.5,50.4%
CCN(CC)CCCC(C)N/C(=C1\C(=O)NC(=O)\C1=C(/NC(C)CCCN(CC)CC)c1cccc(OC)c1)c1cccc(OC)c1 (configuration not stated),4.62% (active),-24.6% (active),-84.2% (active),-50.9% (active),-20.8% (active),,-80.6% (active),,-75.1% (active),5.33% (active),-54.8% (active),30.5%,,,-91% (active),,-68.5% (active),-24% (active),23.6,-83% (active)
O=C(Nc1ccc(F)cc1)Nc1ccc(CCO)cc1,111%,103%,94.3%,114%,,105%,105%,102%,117%,102%,103%,72.6%,,108%,104%,107%,111%,109%,107,106%
Cc1cc(Nc2nc(N3CCNCC3)nc3ccccc23)n[nH]1,119%,81.5%,80.4%,103%,,88%,79.4%,87.1%,92.5%,70.5%,82.1%,-16.6% (active),,80.8%,95.8%,74.6%,88.6%,90.6%,101,86%
C#Cc1nc2ccccc2c(=O)[nH]1,-41.8% (active),-24.6% (active),-64.2% (active),-57.5% (active),,41.3%,-70.1% (active),-21.6% (active),-11.2% (active),-47% (active),-55.2% (active),-56.1% (active),,-38.2% (active),-34.6% (active),-77.2% (active),-69.4% (active),-70.4% (active),69.2,-64.8% (active)
CC(=O)Oc1cc2cnc3c4cc(OC(C)=O)c(OC(C)=O)cc4ccc3c2cc1OC(C)=O,16.6%,6.46% (active),6.96% (active),26.3%,,13.9%,-10.8% (active),20.6%,13.9%,25.1%,17.4%,-5.27% (active),,21.6%,13.1%,-22% (active),,12.2%,33.9,42.7%
CCC(C)[C@@H]1NC(=O)[C@@H]2CCCN2C(=O)[C@H](Cc2ccccc2)NC(=O)[C@@H]2CCCN2C(=O)[C@H](Cc2ccccc2)NC(=O)[C@@H]2CCCN2C(=O)[C@H](Cc2ccccc2)NC1=O (some centres not stated),118%,91.5%,126%,104%,111%,,109%,,105%,103%,113%,76.7%,,,100%,99.9%,,119%,103,95%
COc1cc(-c2cc(-c3nc4ccc(Cl)cc4[nH]3)[nH]n2)cc(OC)c1OC,57.8%,43.2%,50.4%,81.1%,46.6%,,,62.9%,38.1%,51.9%,71.7%,68.4%,69.7,26.1%,-5.65% (active),37.1%,34%,81.7%,85,60.1%
CC#Cc1nc2ccccc2c(=O)[nH]1,84.7%,37.8%,65.5%,26.7%,,87.2%,35.6%,48.2%,51.9%,3.71% (active),51.2%,-2.64% (active),,61.4%,-10% (active),50.1%,-60.1% (active),53.7%,123,54.3%
CNC(=S)N/N=C/CSC/C=N/NC(=S)NC,88.5%,15.8%,72%,83.4%,,108%,105%,67.7%,92.5%,87.8%,24.4%,88.1%,,57%,81.1%,89.2%,84.6%,102%,101,99.3%
CC(=O)OCC(=O)C1CCC=CC1OC(C)=O (configuration not stated),103%,98.9%,74.2%,109%,,94.8%,103%,92.6%,96.9%,103%,107%,80.9%,,,97.7%,95.4%,96.1%,106%,93.5,108%
Oc1ccccc1/C=N/Nc1ccc2ccccc2n1,55.6%,17.8%,35.2%,57.3%,,33.5%,42.1%,62.8%,52.3%,25.2%,48.9%,31.9%,,57.3%,51.3%,40.6%,42.3%,52%,67.6,74.1%
CN1CCCCC1CCN1c2ccccc2Sc2ccc(Br)cc21 (configuration not stated),77.9%,2.32% (active),78.4%,67.6%,,59.6%,95.9%,70.7%,49.1%,54.6%,29.8%,3.86% (active),,56.2%,60.3%,76.8%,60%,66.3%,97.4,68.6%
Nc1cc2nc3ccccc3sc-2cc1=O,21.5%,28.5%,-7% (active),59.2%,,65.9%,98%,50.8%,81.2%,55.2%,94.1%,109%,,50.8%,31.3%,17.2%,11%,78.1%,91.7,46.5%
C(=N\Nc1nnn(Cc2ccccc2)n1)/c1ccccc1,40%,29.3%,24.7%,98.2%,,31.2%,41%,43.9%,42%,23.1%,20.1%,75%,31.7,51.9%,32%,41.5%,48.8%,46.2%,,45.4%
